Measurements as given in PubChem BioAssay (NCI).
Values joined by “and” are separate entries in the source; they are usually repeats but may differ in a detail not shown here. Equal values may be shown once. The panel holds about 83,000 compounds, 20% with a hit somewhere; the sample as a whole holds those more often.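 Step 1: grow cells in 96-well plates. Step 2: add test compound at a single concentration. Step 3: incubate 48 h. Step 4: record percent growth.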 Active and inactive are the calls of the source. The calls were made as follows: active = growth percent below 10; inactive = the rest.

Columns and labels:
Test in all cases: NCI-60 one-dose screen, 48 h (100 = growth as untreated, 0 = no growth, -100 = all killed)
[1] = system: EKVX NSCLC; settings: 10 µM unless noted
[2] = system: SN12C renal; settings: 10 µM unless noted
[3] = system: TK-10 renal
[4] = system: ACHN renal; settings: 10 µM unless noted
[5] = system: CAKI-1 renal; settings: 10 µM unless noted
[6] = system: A498 renal; settings: 10 µM unless noted
[7] = system: CCRF-CEM leukemia; settings: 10 µM unless noted
[8] = system: MOLT-4 leukemia; settings: 10 µM unless noted
[9] = system: SR leukemia; settings: 10 µM unless noted
[10] = system: RPMI-8226 leukemia; settings: 10 µM unless noted
[11] = system: OVCAR-8 ovarian; settings: 10 µM unless noted
[12] = system: OVCAR-5 ovarian; settings: 10 µM unless noted
[13] = system: OVCAR-4 ovarian; settings: 10 µM unless noted
[14] = system: SK-OV-3 ovarian; settings: 10 µM unless noted
[15] = system: IGROV1 ovarian; settings: 10 µM unless noted
[16] = system: OVCAR-3 ovarian; settings: 10 µM unless noted
[17] = system: HS 578T breast; settings: 10 µM unless noted
[18] = system: NCI/ADR-RES ovarian; settings: 10 µM unless noted
[19] = system: UO-31 renal; settings: 10 µM unless noted

Measured: growth

COc1ccc(/C=N/NC(N)=S)cc1
inactive: [1] 64.1% | [2] 96.1% | [3]; 10 µM unless noted 104% | [4] 101% | [5] 93.3% | [6] 73.4% | [7] 69.1% | [8] 136% | [9] 107% | [10] 88.9% | [11] 100% | [12] 93.7% | [13] 89.8% | [14] 106% | [15] 76.9% | [16] 111% | [17] 101% | [18] 96.7%

CCC(=O)Oc1ccc(OCc2ccccc2)cc1
inactive: [1] 97.2% and 105% | [2] 110% and 81.6% | [19] 45.6% and 30.4% | [3]; 10 µM unless noted 92.1% | [4] 18.4% and 13.3% | [6] 120% and 93.1% | [7] 62.9% and 63.6% | [8] 74.4% and 75.2% | [9] 80.9% and 97.4% | [10] 89.6% and 90.6% | [11] 87.7% and 69.1% | [12] 113% and 119% | [14] 105% and 101% | [15] 92.8% and 82% | [16] 95% and 104% | [17] 98.3% and 97.3% | [18] 66.6% and 65%
61.2% (inactive) and 3.23% (active): [5]

CC(=O)Nc1cscc1NC(C)=O
inactive: [1] 73.2% | [2] 89.1% | [19] 93.3% | [3]; 10 µM unless noted 97.8% | [4] 96.3% | [5] 73.1% | [6] 92.9% | [7] 89.2% | [8] 111% | [9] 90.1% | [10] 95.8% | [11] 107% | [12] 91.9% | [13] 100% | [15] 99.2% | [16] 102% | [17] 103% | [18] 98.9%

O=COCCCc1ccccc1
inactive: [1] 98.8% | [2] 105% | [19] 93.2% | [3]; 10 µM unless noted 92.8% | [4] 110% | [5] 106% | [6] 83.2% | [7] 108% | [8] 113% | [9] 117% | [10] 102% | [11] 99.2% | [12] 105% | [13] 120% | [14] 98.1% | [15] 104% | [16] 109% | [17] 96.6% | [18] 108%

Cc1cnc(N)s1
inactive: [1] 94.2% | [2] 97.2% | [3]; 10 µM unless noted 114% | [4] 96.2% | [5] 96.9% | [8] 103% | [9] 101% | [10] 95.9% | [11] 92.8% | [12] 90.7% | [13] 103% | [14] 89.7% | [15] 103% | [16] 105% | [18] 101%

CN(C)C(=S)N(C)C
inactive: [1] 127% | [2] 104% | [19] 98.4% | [3]; 10 µM unless noted 99.2% | [4] 104% | [5] 98.6% | [6] 120% | [7] 97.5% | [8] 109% | [9] 94.9% | [10] 98.2% | [11] 109% | [12] 105% | [13] 101% | [14] 99.7% | [15] 153% | [16] 107% | [17] 157% | [18] 102%

O=C(NC(CSSCC(NC(=O)OCc1ccccc1)C(=O)O)C(=O)O)OCc1ccccc1 (centres undefined)
inactive: [1] 94.8% | [2] 83.3% and 105% | [19] 67.6% and 98% | [3]; 10 µM unless noted 59.4% | [4] 88.6% and 98.9% | [5] 72.1% and 99.3% | [6] 68.2% and 99% | [7] 87.3% | [8] 52.1% and 82% | [9] 67.8% and 77.7% | [10] 64.7% and 95.7% | [11] 79.5% and 103% | [12] 90.9% and 99.3% | [13] 68.3% and 104% | [14] 107% and 83.5% | [15] 73.1% and 106% | [16] 97.7% and 105% | [18] 97.2% and 101%

O=P(O)(O)OC1C(OP(=O)(O)O)C(OP(=O)(O)O)C(OP(=O)(O)O)C(OP(=O)(O)O)C1OP(=O)(O)O.[Cu+2] (centres undefined)
inactive: [1] 126% | [2] 87.4% | [19] 98.2% | [3]; 10 µM unless noted 118% | [4] 99.7% | [5] 113% | [6] 85.3% | [7] 101% | [8] 98.9% | [9] 81.4% | [10] 101% | [11] 76.8% | [12] 155% | [13] 110% | [14] 114% | [16] 123% | [17] 92.4% | [18] 97.3%

CCN(C)c1ccccc1
inactive: [1] 87.5% | [2] 96.7% | [19] 72.6% | [3]; 10 µM unless noted 107% | [4] 103% | [5] 90.8% | [7] 103% | [8] 88.2% | [9] 93.3% | [10] 104% | [11] 98.2% | [12] 115% | [13] 109% | [14] 89.6% | [15] 113% | [16] 108% | [18] 97.3%

Nc1nc(=S)c2[nH]cnc2[nH]1
18.2% (inactive) and -50.1% (active): [18]
10.1% (inactive) and 0.426% (active): [8]
-20.3% (active) and 11.4% (inactive): [16]
active: [3]; 250 µM -17% and -85.4% | [7] 7.32% and 0.0411% | [9] 5.87% and 0.643% | [10] 1.54% and -23.5% | [12] -30.1% | [14] 5.43% and 6.69%
inactive: [2] 29.5% and 29.9% | [19] 16.4% and 28.5% | [3]; 10 µM 10.3% and 31.3% | [4] 18.7% and 20.5% | [6] 32% | [11] 12% | [13] 25.1% and 44% | [17] 54.1%

COc1ccc2oc3cc(NCCN(C)C)ccc3c(=O)c2c1
inactive: [1] 85.9% | [2] 81.7% and 64.2% | [3]; 10 µM unless noted 106% and 98.9% | [4] 74.5% and 58.9% | [5] 77.2% and 63.5% | [6] 121% and 85.7% | [7] 70.3% | [8] 80.3% and 50.9% | [9] 38.9% | [10] 103% and 73.2% | [11] 88% and 63.4% | [12] 88.2% and 87.1% | [13] 106% and 91.7% | [14] 92.5% and 55% | [15] 90.3% and 88.4% | [16] 121% and 107% | [17] 105% and 83.9% | [18] 90.5% and 69.6%

Cc1ccc(NC(=S)N/C=C(\c2ccccc2)S(=O)Cc2ccccc2)c(C)c1 (centres undefined)
inactive: [1] 86.7% | [2] 98.9% | [19] 80.2% | [3]; 10 µM unless noted 109% | [4] 103% | [5] 87.5% | [6] 103% | [7] 97.3% | [8] 94.3% | [9] 96.5% | [10] 94% | [11] 99.2% | [12] 97% | [13] 91.3% | [14] 100% | [15] 112% | [16] 106% | [17] 94.8% | [18] 105%
